Assay results published in PubChem BioAssay (NCATS).
Where “and” joins values, the source holds several entries; their conditions need not be identical. Equal values may be shown once. Values without a mark were called inactive. Results filed as inconclusive are left out. Where a call stands in place of a potency, no number is given. Calls of active or inactive are those of the source. Unless noted, calls come from the whole dose curve; as a rule, active = well fitted curve in the direction sought with a large enough effect; inconclusive = small, poorly fitted or top-dose-only effect, or another doubt; inactive = no such curve, though single readings can be large; an effect the other way counts as inactive or inconclusive.

How the values were obtained:
[1] = Cell Viability - Mesenchymal (AID 546);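 note: cells exposed to compound for 40 hours before reading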; note: potency is the fitted concentration of half-maximal effect
How it was run: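 CellTiter-Glo luminescence (intracellular ATP, 20 min room temperature) after 40 hr compound exposure at 37 °C of 1000 glomerulus-derived human kidney mesenchymal cells/well; AC50 values obtained by fitting qHTS concentration-response data to the Hill equation.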

[2] = Cellular Toxicity (caspase-3) SHSY5Y (AID 657)
How it was run: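 SH-SY5Y human neuroblastoma cells, 1500/well, exposed to compound for 16 hours at 37 °C in complete medium. Caspase-3/7 activity read by Caspase-Glo luminescence after 1 hr at room temperature, normalized to DMSO and 10 uM staurosporine; AC50 from Hill fit.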

[3] = Cellular Toxicity (caspase-3) BJ (AID 658)
How it was run: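 Caspase-Glo 3/7 luminescence, read 1 hr after reagent at room temperature, in normal BJ fibroblasts exposed 16 hours at 37 °C. AC50 values from Hill-equation concentration-response, scaled between DMSO basal and 10 uM staurosporine as 100%.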

[4] = Cellular Toxicity (caspase-3) MRC-5 (AID 659)
How it was run: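 Luminescent Caspase-Glo 3/7 read-out (1 h, room temperature) after a 16 h, 37 °C compound exposure of MRC-5 lung fibroblasts at 1500 cells/well. Concentration-response AC50 from Hill equation; 0% DMSO, 100% 10 uM staurosporine.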

[5] = Cellular Toxicity (caspase-3) Mesangial (AID 660);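 note: cells exposed to compound for 16 h before the caspase read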
How it was run: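 Seed cells derived from normal human renal glomeruli, incubate 5 h, add compounds across concentrations and incubate 16 h at 37 °C. Caspase 3/7 activation is then quantified by luciferase light, with AC50 derived by Hill modeling.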

[6] = Cellular Toxicity (caspase-3) SK-N-SH (AID 661)
How it was run: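 Cells were seeded and incubated 5 hr at 37 °C, dosed with compound over a concentration range for 16 hr, then given Caspase-Glo 3/7 reagent for 1 hr at room temperature before luminescence reading.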

[7] = Cellular Toxicity (caspase-3) Hek293 (AID 664); conditions: HEK293 caspase-3 activation, DMSO = 0%, 100 µM tamoxifen = 100%; at 92.2 µM (top of the series);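 note: cells exposed to compound for 16 h at 37 °C before readout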
How it was run: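 qHTS, HEK293 (human embryonic kidney), 16 h cpd exposure in complete medium. Caspase-3/7 activation = luminescence increase; normalized to DMSO/100 uM tamoxifen; Hill-fit AC50.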

[8] = Cellular Toxicity (caspase-3) N2a (AID 665);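 note: compound exposure lasted 16 h at 37 °C before readout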
How it was run: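 Caspase-3/7 activation, measured as increased luminescence from aminoluciferin release, is quantified in mouse N2a cells exposed to compounds for 16 h. Values are normalized to DMSO and 10 uM staurosporine, with AC50 derived by Hill modelling.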

[9] = Cell Viability - LYMP1-002 - Assay at 16 hr (AID 948)
How it was run: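 LYMP1-002 human lymphoblastoid cells, 2500/well, were treated with compounds for 16 hr at 37 C in complete medium. Viability was read as intracellular ATP by CellTiter-Glo luminescence, and AC50 was derived from a Hill fit to concentration-response data.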

[10] = MultiTox-Fluor Cytotoxicity Assay - LYMP1-003 - Dead Cells (AID 961); note: nearly all actives have a fitted effect of over 70% in size; note: potency is the fitted concentration of half-maximal effect
How it was run: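 Human lymphoblastoid LYMP1-003 cells (2500/well) were treated with compounds for 16 hr at 37 C in complete medium. Dead-cell protease release was read by bis-AAF-R110 fluorescence (Ex/Em 485/520). AC50 came from Hill fits, normalized to DMSO and 15 uM tetraoctylammonium bromide.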

[11] = MultiTox-Fluor Cytotoxicity Assay - LYMP1-003 - Live Cells (AID 962);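 note: cytotoxic hits lower the live-cell protease signal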
How it was run: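 Acute cytotoxicity is scored as a drop in live-cell protease activity in human lymphoblastoid LYMP1-003 cells after 16 hr compound exposure at 37 C. AC50 values come from Hill-equation modelling of concentration-response data.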

[12] = Cell Viability - LYMP1-003 - Assay at 24 hr (AID 963)
How it was run: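 Cytotoxicity is scored as a concentration-dependent fall in ATP-linked luciferase signal in human lymphoblastoid LYMP1-003 cells treated 24 hr at 37 C in complete culture medium.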

[13] = Cell Viability - LYMP2-013 (AID 970);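 note: cells exposed to compound for 24 h at 37 °C; nearly all actives have a fitted effect of over 55% in size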; note: potency is the fitted concentration of half-maximal effect
How it was run: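 Cytotoxicity is scored as a concentration-dependent drop in intracellular ATP in human lymphoblastoid cells after 24 hr compound exposure at 37 C. ATP is quantified by luciferase luminescence, and AC50 values come from Hill-equation modeling.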

[14] = Cell Viability - LYMP2-007 (AID 979);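 note: cells exposed to compound for 24 h before reading; nearly all actives have a fitted effect of over 60% in size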; note: potency is the fitted concentration of half-maximal effect
How it was run: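 Cells are seeded at 2500 per well and rested 5 hr. Compounds are then added over a concentration series for 24 hr at 37 C. CellTiter-Glo is added for 30 min at room temperature before luminescence reading.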

[15] = Cell Viability - LYMP2-008 (AID 980);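 note: cells exposed to compound for 24 h at 37 °C; nearly all actives have a fitted effect of over 60% in size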
How it was run: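 Cells seeded at 2500/well and rested 5 hr at 37 C; compounds added over a concentration range and incubated 24 hr at 37 C; CellTiter-Glo added, 30 min at room temperature; luminescence read and AC50 fitted with Hill model.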

[16] = Cell Viability - LYMP2-014 (AID 983);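 note: cells exposed to compound for 24 h at 37 °C; nearly all actives have a fitted effect of over 50% in size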
How it was run: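 Cells are plated at 2500/well and left 5 hr at 37 C. Compounds are added across a concentration range and incubated 24 hr at 37 C in complete medium. CellTiter-Glo is added, and luminescence is read after 30 min at room temperature.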

[17] = qHTS Assay for Identification of Small Molecule Inducers of Hypoxia Response (AID 2120; active = well fitted curve in the direction sought with a large enough effect in the signal ratio, with a control signal flat, not every such curve was filed as active; the % refers to the signal ratio)
How it was run: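 Cell-based qHTS for reporter induction: hypoxia response element controlled beta-lactamase in ME-180 cells. Compounds incubated 17 h at 37 degrees C; activity from blue/green (460/530 nm) ratio, inducers ranked by AC50.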

[18] = qHTS assay for small molecule agonists of the antioxidant response element (ARE) signaling pathway measured by Nrf2-dependant transcriptional activity - cell viability counter screen (AID 720653; active = well fitted curve in the direction sought with a large enough effect in the repeat runs; an effect the other way counts as inactive or inconclusive); conditions: ARE-bla HepG2 viability, CellTiter-Glo ATP luminescence, 16 h; hits give low values
How it was run: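 Cytotoxicity counter screen: intracellular ATP quantified by CellTiter-Glo luminescence in the same ARE-bla HepG2 plates, after 16 h compound exposure and a 2 h beta-lactamase substrate step.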

[19] = qHTS assay for cell viability of the p53RE-bla HCT-116 cell line (AID 743292); note: nearly all actives have a fitted effect of over 55% in size
How it was run: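 Luminescent ATP quantitation (CellTiter-Glo) served as the viability read-out; reagent was added after 16 h compound exposure at 37 C and read after 30 min at room temperature. Cells: p53RE-bla HCT-116, 4,000 per well.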

[20] = target: Peroxisome proliferator-activated receptor alpha (Homo sapiens) (UniProt Q07869); experiment: qHTS assay for small molecule agonists of the peroxisome proliferator-activated receptor alpha (PPARalpha) signaling pathway (AID 651778); conditions: PathHunter PPARalpha complementation, chemiluminescence, 6 h; hits give high values
How it was run: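 Chemiluminescence from complemented enzyme reported PPARalpha activation in cells after 6 hr of compound treatment at 37 C. The detection reagent was incubated for 60 min at room temperature, and compounds were scored as agonists.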

Peroxisome proliferator-activated receptor alpha (Homo sapiens), sequence (Q07869 whole entry, looked up): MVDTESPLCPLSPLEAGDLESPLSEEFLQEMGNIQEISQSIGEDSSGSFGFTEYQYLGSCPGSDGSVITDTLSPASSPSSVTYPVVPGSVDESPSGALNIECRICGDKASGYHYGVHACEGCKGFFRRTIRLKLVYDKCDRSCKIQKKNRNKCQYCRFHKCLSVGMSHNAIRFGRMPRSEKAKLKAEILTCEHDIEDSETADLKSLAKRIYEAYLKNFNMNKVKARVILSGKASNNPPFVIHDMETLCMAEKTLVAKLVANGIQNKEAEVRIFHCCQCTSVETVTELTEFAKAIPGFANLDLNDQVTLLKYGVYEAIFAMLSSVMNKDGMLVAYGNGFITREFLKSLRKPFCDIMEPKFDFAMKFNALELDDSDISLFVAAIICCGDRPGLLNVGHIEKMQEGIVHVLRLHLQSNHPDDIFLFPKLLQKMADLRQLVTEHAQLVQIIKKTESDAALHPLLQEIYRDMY

SMILES	Potency [1]	outcome [2]	outcome [3]	outcome [4]	outcome [5]	Potency [6]	caspase-3 activation [7] [%]	outcome [8]	outcome [9]	Potency [10]	outcome [11]	outcome [12]	Potency [13]	Potency [14]	Potency [15]	Potency [16]	Potency [17]	max response [18]	Potency [19]	max response [20]
Oc1c(Cl)c(Cl)cc(Cl)c1Cl	inactive	inactive	inactive	inactive	inactive	inactive	-2.19	inactive	inactive	inactive	inactive	inactive	inactive	inactive	inactive	inactive	inactive	-2.21%	inactive	–
ClCCCCl	inactive	inactive	inactive	inactive	inactive	inactive	-1.63	inactive	inactive	inactive	inactive	inactive	inactive	inactive	inactive	inactive	inactive	1.55%	inactive	-2.57%
O=[N+]([O-])c1c(Cl)c(Cl)c(Cl)c(Cl)c1Cl	inactive	inactive	inactive	inactive	inactive	inactive	2.86	inactive	inactive	inactive	inactive	inactive	inactive	inactive	inactive	inactive	inactive	-5.67% and 10.2%	inactive	3.1% and -1.25%
Nc1ccc2ccccc2c1	inactive	inactive	inactive	inactive	inactive	inactive	2.15	inactive	inactive	inactive	inactive	inactive	inactive	inactive	inactive	inactive	inactive	-2.01%	inactive	-2.41%
CC(=O)NNc1ccccc1	inactive	inactive	inactive	inactive	inactive	inactive	-1.37	inactive	inactive	inactive	inactive	inactive	inactive	inactive	inactive	inactive	inactive	1.56%	inactive	-1.86%
CC(Cl)CCl (stereo not given)	inactive	inactive	inactive	inactive	inactive	inactive	-1.21	inactive	inactive	inactive	inactive	inactive	inactive	inactive	inactive	inactive	inactive	-12.6%	inactive	-4.11%
CCCCC(CC)COC(=O)c1ccc(C(=O)OCC(CC)CCCC)c(C(=O)OCC(CC)CCCC)c1 (stereo not given)	inactive	inactive	inactive	inactive	inactive	inactive	16.8	inactive	inactive	inactive	inactive	inactive	inactive	inactive	inactive	inactive	inactive	-7.7%	inactive	-3.57%
C=CC#N	inactive	inactive	inactive	inactive	inactive	inactive	-0.49	inactive	inactive	inactive	inactive	inactive	inactive	inactive	inactive	inactive	inactive	7.55%	inactive	-1.02%
S=C1NCCN1	inactive	inactive	inactive	inactive	inactive	inactive	-0.864	inactive	inactive	inactive	inactive	inactive	inactive	inactive	inactive	inactive	inactive	4.7% and 5.28%	inactive	-2.28% and 8.96%
ClCCOCOCCCl	inactive	inactive	inactive	inactive	inactive	inactive	-1.31	inactive	inactive	inactive	inactive	inactive	inactive	inactive	inactive	inactive	inactive	-12.6%	inactive	-0.0658%
O=C(O)C(Br)Br	inactive	inactive	inactive	inactive	inactive	inactive	-1.18	inactive	inactive	inactive	inactive	inactive	inactive	inactive	inactive	inactive	inactive	-17.6%	inactive	14.7%
O=[N+]([O-])/C=C/c1ccccc1	25.1 µM (active)	–	inactive	inactive	inactive	inactive	-2.17	–	inactive	50.1 µM (active)	inactive	inactive	50.1 µM (active)	31.6 µM (active)	–	–	inactive	-1.14%	inactive	-1.42%
CCCCCC[N+](=O)[O-]	inactive	inactive	inactive	inactive	inactive	inactive	-0.935	inactive	inactive	inactive	inactive	inactive	inactive	inactive	inactive	inactive	inactive	8%	inactive	6.24%
